# The full list was thinned out, with hits kept by preference.
# NS1 function inh = inhibitors of influenza NS1 protein function. Potency, µM (doses to about 46.1 µM), for inactives: at the highest dose activity, positive = more growth. 270,000 compounds, 0.4% hits. AID 2326; also: potency is read from the fitted curve at half-maximal effect; actives are rising curves; nearly all actives have a fitted effect of over 50% in size
#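 A cell-based growth assay was used: compounds that relieve NS1-induced slow growth of budding yeast raise OD600. Assay medium was yeast nitrogen base with ammonium sulphate and -URA supplement, pH 6.0, with 2% galactose.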
# Tb PYK inh = T. brucei pyruvate kinase inhibition; Potency, µM (titrated, usually from 76.8 µM), inactives show top-dose activity, negative = inhibition, hits mostly inhibitors; TbPYK enzyme, Kinase-Glo Plus ATP luminescence, 45 min; 410,000 compounds, 0.12% hits; Q57TT1; active = well fitted curve in the direction sought with a large enough effect; inconclusive = small, poorly fitted or top-dose-only effect, or another doubt; inactive = no such curve, though single readings can be large; an effect the other way counts as inactive or inconclusive; also: potency is read from the fitted curve at half-maximal effect; % is scaled to controls: 0 for no effect and ±100 for the full control effect; nearly all actives have a fitted effect of over 50% in size
#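 TbPYK + substrate in 50 mM TEA pH 7.2, 100 mM KCl, 10 mM MgCl2, 0.05% BSA, 0.01% Tween-20; cpd pinned; ADP 130 uM final; 45 min RT; Kinase-Glo Plus 10 min; luminescence endpoint.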
# SARS PLP yeast = SARS-CoV PLP inhibition in yeast. S. cerevisiae expressing SARS-CoV PLpro, growth rescue. Potency, µM (highest dose often 32.9 µM), without a hit: at the top dose activity, positive = growth rescue, usual class: activators. 330,000 compounds, 0.19% hits; also: potency is read from the fitted curve at half-maximal effect; 0% is about no effect; nearly all actives have a fitted effect of over 55% in size
# Cycloheximide cs = affects cycloheximide protein synthesis inhibition readout, counter-screen; cell reporter, cycloheximide protein synthesis inhibition counterscreen; AID 2314; 300,000 compounds, 12% hits; max response, %; in the data active = max response mostly above about 13%, no sharp cut-off; inactive = mostly below about 14%; also: read at 38.3 µM for the half of the compounds with a filed dose; 0% is about no effect
# Shiga toxin inh = inhibitors of Shiga toxin in Vero cells; 290,000 compounds, 9.2% hits; inhibition, % at 38.7 µM; AID 2315; Vero cells, Shiga toxin protein synthesis inhibition reporter; in the data active = inhibition mostly above about 28%, no sharp cut-off; inactive = mostly below about 43%; also: 0% is about no effect
# LmPK inh = blocks Leishmania mexicana pyruvate kinase activity. purified LmPK, Kinase-Glo ATP luminescence, 1 h. Potency, µM (titrated, usually from 57.5 µM), inactives show top-dose activity change, negative = inhibition, most hits filed as inhibitors. 290,000 compounds, 0.37% hits. AID 1721; active = well fitted curve in the direction sought with a large enough effect; inconclusive = small, poorly fitted or top-dose-only effect, or another doubt; inactive = no such curve, though single readings can be large; an effect the other way counts as inactive or inconclusive; also: potency is read from the fitted curve at half-maximal effect; % is scaled to controls: 0 for no effect and ±100 for the full control effect
# Target sequence (Q27686 whole entry, looked up): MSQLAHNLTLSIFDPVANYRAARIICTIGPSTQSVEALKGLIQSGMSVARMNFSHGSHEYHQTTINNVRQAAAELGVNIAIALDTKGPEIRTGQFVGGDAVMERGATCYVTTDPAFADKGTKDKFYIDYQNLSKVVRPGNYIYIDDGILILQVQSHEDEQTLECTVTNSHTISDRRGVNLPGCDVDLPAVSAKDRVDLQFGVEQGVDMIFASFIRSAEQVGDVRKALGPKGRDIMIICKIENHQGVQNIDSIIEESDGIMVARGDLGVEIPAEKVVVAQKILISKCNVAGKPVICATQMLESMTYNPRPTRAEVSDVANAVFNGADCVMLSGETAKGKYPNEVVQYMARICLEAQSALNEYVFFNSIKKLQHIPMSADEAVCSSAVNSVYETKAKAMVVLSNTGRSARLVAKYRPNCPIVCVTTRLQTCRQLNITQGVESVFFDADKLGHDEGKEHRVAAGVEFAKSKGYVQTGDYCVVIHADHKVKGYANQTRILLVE
#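 In 50 mM imidazole pH 7.2 with 7 mM MgCl2, LmPK (0.1 nM) turned over PEP (0.5 mM) and ADP (0.1 mM) for 1 h at room temperature. Luciferase read-out of ATP.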
# * marks the source's active call; other numbers are inactive results; ? = inconclusive; . = no result shown; + = active, no number; [ ] = another dose, or the depositor's remark. Unless noted, calls follow the shape of the full dose curve.
SMILES,NS1 function inh,Tb PYK inh,SARS PLP yeast,Cycloheximide cs,Shiga toxin inh,LmPK inh
CC(C)c1ccc(CNc2ccc([N+](=O)[O-])cn2)cc1,.,-1%,-14%,55*,74*,7%
CC1=C(C)CC2(SC1)C(=O)N(c1ccccc1)N=C2N (configuration not stated),.,-17%,2%,23*,48*,-1%
Clc1ccccc1-c1nnc(COc2ccccc2)o1,.,1%,.,.,.,.
CCOC(=O)C1=C(C2=CCCCC2)c2ccc(OC)cc2N(S(=O)(=O)C(F)(F)F)C1C(=O)OCC (configuration not stated),.,0%,-4%,.,.,.
CCOCCc1nn2c(=O)cc(COC(=O)C3CCCCC3)nc2s1,.,0%,.,.,.,.
Cc1ccc(NC(=O)c2cc(S(=O)(=O)N(C)C3CCCCC3)ccc2F)cc1C,.,0%,.,.,.,.
Nc1c(C(=O)Nc2ccccc2F)sc2nc(-c3ccco3)ccc12,12%,-5%,0%,47*,97*,5%
CC(CN1CCOCC1)C(Cc1ccccc1)(Cc1ccccc1)C(=O)N1CCCC1 (configuration not stated),.,-12%[157 µM],.,.,.,.
c1csc(CSc2nnc3sc4ccccc4n23)c1,-2%,1%,-10%,32*,106*,-5%
Nc1ccccc1C(=O)Nc1ccc(Cl)cc1Cl,5%,2%,-1%,33*,127*,4%
COc1ccc(OC)c(/C=C/C(=O)c2ccc3c(c2)OCCO3)c1,-31%,-4%,-6%,25*,26*,-9%
O=C(N/N=C/c1ccsc1)C1CC1,.,-1%,0%,30,26,12%
CCc1nnc(NC(=O)CSc2ncc(-c3ccccc3)[nH]2)s1,14%,-3%,-7%,38*,20,2%
Cn1c(SCC(=O)Nc2ccc(Br)cn2)nnc1C1CC1,4%,-5%,0%,2,19,-5%
O=C(NC(=S)Nc1ccccc1Cl)c1ccco1,-11%,-7%,-6%,44*,90*,0%
Cc1sc2ncnc(Nc3ccc(O)cc3)c2c1C,1%,-2%,-2%,6,10,-4%
O=C(Nc1cccc(Cl)c1)c1ccc(NCC2CCCO2)c([N+](=O)[O-])c1 (configuration not stated),1%,-3%,4%,-3,-11,4%
COc1ccccc1N1CCN(c2ncnc3c2oc2ccccc23)CC1,-135%,-2%,0%,8.6*,27,-2%
COc1ccc(Cl)cc1NC(=O)CSc1ccc(-c2sc(C)nc2C)nn1,.,-5%,.,.,.,.
O=C(Nc1ccccc1)Nc1ncc([N+](=O)[O-])s1,.,-15%,-4%,35*,77*,?
CCc1ccc(OCC(=O)O/N=C(\N)c2ccncc2)cc1,-32%,-3%,-6%,62*,76*,0%
COc1ccc(S(=O)(=O)N2CCOCC2)cc1NC(=O)c1cccc(Cl)c1,10%,-1%,2%,-7,-8,0%
CCOC(=O)c1cccc(NC(=O)c2ccco2)c1,-23%,-2%,-20%,41*,28*,-4%
Cc1ccccc1OCCCCn1cnc2ccccc21,-152%,-3%,8%,16*,23,1%
Nc1c(C(=O)Nc2ccc(Cl)cc2)oc2ccccc12,-65%,-3%,-9%,55*,175*,0%
SMILES,NS1 function inh,Tb PYK inh,SARS PLP yeast,Cycloheximide cs,Shiga toxin inh,LmPK inh
Cc1cccc(NC(=O)c2nc[nH]c2C(=O)NCCCCNC(=O)c2[nH]cnc2C(=O)Nc2cccc(C)c2)c1,.,-2%,-4%,.,.,.
COc1ccc(C(=O)Nc2ccccc2C(=O)N/N=C/c2ccccn2)cc1OC,-7%,-10%,-5%,34*,45*,?
Cc1ccc(N2CC(C(=O)Nc3ccc4c(c3)OCCO4)CC2=O)cc1 (configuration not stated),12%,0%,0%,20*,44*,-1%
O=C(CSc1nc2ccccc2s1)NCCCN1CCOCC1,-13%,1%,-3%,-1,-10,2%
Cc1cc(-c2nnc(-c3cccc(C(F)(F)F)c3)o2)no1,-5%,0%,1%,44*,77*,-2%
NC(=O)c1ccccc1NC(=O)/C=C/c1cccc(Cl)c1,-8%,.,0%,45*,118*,0%
O=C(CCN1C(=O)c2ccccc2S1(=O)=O)NCc1ccccc1Cl,.,-13%,5%,.,.,.
COc1ccc(OC)c(C(=O)COC(=O)c2ccccc2O)c1,-13%,.,-7%,16*,110*,-1%
CCCSc1nnc(-c2ccccc2N)c(=O)[nH]1,-12%,-1%,-10%,31,93*,-3%
O=C(O)/C=C/C(=O)Nc1ccc(Cl)c(C(=O)O)c1,0%,4%,1%,19*,51*,1%
COc1ccc(CNC(=O)CCc2nc3cccnc3n2Cc2ccccc2)cc1,.,-16%,.,.,.,.
CN1CCN(C(=O)c2ccc(COc3cc(Cl)ccc3Cl)o2)CC1,-2%,5%,-1%,-9,-13,4%
CSCC(=O)N1CCC(n2nccc2NC(=O)CCCc2ccccc2)CC1,0%,-3%,-2%,21*,14,-7%
O=C(Nc1nccs1)c1ccc([N+](=O)[O-])cc1Cl,-3%,0%,1%,12,51,-1%
Cc1ccc(S(=O)(=O)CCC(=O)NC2CCCCC2)cc1,.,-1%,0%,.,.,.
CCCc1nc2ccc(NC(C)=O)cc2c(=O)n1Cc1ccc(Cl)cc1,.,2%,-2%,43*,90*,5%
COc1ccc2c(c1)CCc1sc(NC(=O)c3ccco3)nc1-2,-3%,-7%,-28%,50*,129*,4%
O=C(NC(=S)NCCO)c1cn(-c2ccccc2)nc1-c1ccccc1,.,3%,2%,24,49*,2%
Cn1cccc1C(=O)OCC(=O)NC(=O)NC1CCCCC1,.,-9%,0%,41*,63,3%
COc1ccc(/C(N)=N/OC(=O)CC2CCCCC2)cc1,-44%,5%,0%,47*,159*,-10%
CC1(C)CC(=O)C(C=Nc2ccc3[nH]ncc3c2)=C(O)C1,17%,4%,-5%,37*,33*,-2%
COc1c(OC(C)=O)ccc(/C=C/c2ccc3ccccc3n2)c1[N+](=O)[O-],-13%,2%,-21%,29*,99*,-5%
COc1ncnc2sc(-c3ccccc3)cc12,-67%,?,16%,66*,82,13µM*
C[C@H](N)C(=O)N[C@@H](CO)C(=O)N[C@H](C(=O)N[C@H](C(=O)N[C@H](C(=O)N[C@@H](CC(N)=O)C(=O)N[C@@H](Cc1ccc(O)cc1)C(=O)N[C@H](C(=O)O)[C@@H](C)O)[C@@H](C)O)[C@@H](C)O)[C@@H](C)O,.,.,.,-5,-16,.
CN1CCN(C(=O)c2cccc(COc3cc(Cl)ccc3Cl)c2)CC1,-10%,-3%,-5%,48*,103*,0%
CCCc1ccc(C(=O)NNC(=O)c2ccc(Br)cc2)cc1,13%,-11%,2%,7,-4,-7%
CCN(C(=O)COC(=O)c1ccccc1Cc1ccccc1)c1c(N)n(Cc2ccccc2)c(=O)[nH]c1=O,.,2%,.,.,.,.

# Assay outcomes from PubChem.
